High-throughput results from PubChem.
TRPV1 agonist = activates the human vanilloid receptor TRPV1 | Q8NER1 | TRPV1-expressing cells, Fluo-8 calcium influx, agonist mode | activation, % at 8.33 µM | 320,000 compounds, 0.19% hits | AID 540275; in the data active means activation above about 80%; inconclusive means between about 30% and that limit; further: 0% is about no effect
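TRPV1-expressing cells were cultured overnight at 35.5C and loaded with Fluo-8 calcium dye for 40 to 90 min at room temperature. After a 10 s baseline, compound was added and calcium influx was read kinetically for 3 min (ex 480/em 520 nm).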
TRPML1 agonist = human mucolipin-1 channel agonism; AID 624414; 410,000 compounds, 0.12% hits; activation, % (no concentration beside the values); Q9GZU1; TRPML1-expressing cells, Ca2+ dye fluorescence, FDSS; in the data active means activation above about 50%; inconclusive means mostly about 30% to 49%; further: 0% is about no effect
Target sequence (Q9GZU1 whole entry, looked up): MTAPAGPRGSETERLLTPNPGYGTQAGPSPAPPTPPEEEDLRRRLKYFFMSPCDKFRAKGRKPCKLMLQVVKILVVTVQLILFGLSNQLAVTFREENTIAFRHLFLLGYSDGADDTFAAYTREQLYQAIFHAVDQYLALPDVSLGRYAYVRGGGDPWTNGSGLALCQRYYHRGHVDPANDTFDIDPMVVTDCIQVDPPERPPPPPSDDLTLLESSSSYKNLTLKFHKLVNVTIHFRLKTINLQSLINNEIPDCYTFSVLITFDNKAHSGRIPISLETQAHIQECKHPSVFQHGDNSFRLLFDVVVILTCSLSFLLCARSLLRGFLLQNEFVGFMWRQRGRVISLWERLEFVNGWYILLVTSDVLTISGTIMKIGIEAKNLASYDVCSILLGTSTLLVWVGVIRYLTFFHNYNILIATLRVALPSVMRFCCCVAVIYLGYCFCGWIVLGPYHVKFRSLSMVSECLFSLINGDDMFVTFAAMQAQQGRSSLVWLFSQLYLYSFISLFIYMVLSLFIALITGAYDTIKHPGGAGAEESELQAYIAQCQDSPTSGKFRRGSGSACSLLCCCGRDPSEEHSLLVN
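TRPML1-DL cells, Tet-induced overnight (~16 h, 37 degrees C), loaded 45-90 min at room temperature with Ca8 no-wash calcium dye plus quencher. FDSS fluorescence: 10 s baseline, compound pin-transfer, 110 s agonist read, then EC80 54-4 (4uM final) and 110 s antagonist read.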
LDHA inh = LDHA (human) enzyme inhibition; purified LDHA, NADH/diaphorase-resazurin fluorescence; hits give low values; activity change, % (values are at about 110 or 230 µM); 480,000 compounds, 0.15% hits; AID 1347041; in the data active means activity change below about -30%; inconclusive means mostly about -25% to -30%;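 further: plate controls were DMSO wells for no effect and wells without enzyme for full effect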
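Remaining NADH was detected by diaphorase (0.133 mg/mL) converting 37 µM resazurin to fluorescent resorufin, read at 0 and 20 minutes. The preceding 5-minute room-temperature reaction used 2 nM LDHA, 0.2 mM sodium pyruvate and 0.06 mM NADH at pH 7.4.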
TRPV1 PAM = human TRPV1 potentiation; potentiation, % at 8.33 µM; Q8NER1; 320,000 compounds, 0.02% hits; TRPV1-expressing cells, Fluo-8 calcium influx, capsaicin EC20 potentiation; in the data active means potentiation above about 80%; inconclusive means between about 30% and that limit; further: 0% is about no effect
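Fluo-8 calcium influx in TRPV1-expressing cells, kinetic read (ex 480/em 520 nm). Compound added and read 3 min for agonist activity, followed by capsaicin at EC20 final and 2 min further read for enhancement.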
TRPML1 blocker = blocks the human TRPML1 channel. Q9GZU1. TRPML1-inducible cells, Ca2+ dye fluorescence, FDSS; hits give low values; inhibition of EC80 agonist-evoked calcium signal. activity change, negative = inhibition, % (no concentration beside the values). 390,000 compounds, 0.02% hits. AID 624415; in the data active means activity change below about -50%; inconclusive means between about -30% and that limit;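 further: stimulus is agonist 54-4 at its EC80 concentration; on the % scale 0 is the no-effect control and ±100 the full control effect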
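Tet-induced TRPML1-DL cells loaded with Ca8 no-wash calcium dye were read kinetically on FDSS. Compound addition was followed by EC80 agonist 54-4 (4 uM final); inhibition was read over 110 s.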
* marks the source's active call; other numbers are inactive results; ? = inconclusive; nt = no result shown; ! = not confirmed by another sample. Most compounds without a hit are left out; they make up all but 0.41% or so of the library.

SMILES | TRPV1 agonist | TRPML1 agonist | LDHA inh | TRPV1 PAM | TRPML1 blocker
COc1cccc(CN(CC2CCCO2)S(=O)(=O)c2ccc(S(=O)(=O)N(C)C)cc2)c1 (stereo not drawn) | 11.7 | 86.9* | -2.9 | -11.1 | -11.4
O=C(CN1CCN(CC(=O)Nc2ccccc2Cl)CC1)NCC1(N2CCOCC2)CCCCC1 | -0.3 | 98.2* | -4.9 | 3.2 | -10.4
CCCS(=O)(=O)N1CCN(Cc2ccccc2C(F)(F)F)CC1 | 20.3 | -0.1 | -22.8 | -21.8 | 6.2
CC(C)(C)n1nnnc1C(c1ccccc1F)N(Cc1ccco1)CC1CCCO1 (stereo not drawn) | ? | 66.1* | -1.7 | -8.9 | 2.9
CCCCC(=O)Nc1ccc(C(=O)NNC(=O)c2ccc(C)c(Br)c2)cc1 | -1.6 | 0.1 | -46.7* | -1.9 | 6.8
CCCCCC1=CCC/C1=N/NC(=S)NCCOC | nt | nt | -0.1 | nt | nt
COc1cccc(CN(Cc2ccco2)C(c2ccc(F)cc2)c2nnnn2C(C)(C)C)c1 (stereo not drawn) | 1.2 | 105.6* | 3.2 | 1.3 | -3.7
COc1ccc(NC(=O)N2CCN3CCCCC3C2)cc1OC (stereo not drawn) | nt | 0.8 | 12.2 | nt | -50.6*
CCNc1nc(CC)nc2c1oc1ccccc12 | 87.8* | 2.6 | -3.0 | -20.2 | -10.4
CC(C)c1ccc2oc(=O)cc(CN3CCC4(CC3)OCCO4)c2c1 | nt | nt | -7.5 | nt | nt
Cc1cccc(C)c1N1CCN(C(=O)N2CCOCC2)CC1 | 80.5* | -0.4 | -5.7 | -20.2 | -3.7
Cc1cccc(-c2nc(C#N)c(NCCCN(C)C)o2)c1 | nt | nt | 6.0 | nt | nt
CCN1CCc2c(sc(NC(=O)Nc3ccc(Cl)c(Cl)c3)c2C(N)=O)C1 | 81.8* | 80.8* | 7.1 | 14.5 | -17.1
Brc1ccc2[nH]cc(/C=N/n3cnnc3)c2c1 | nt | nt | 8.9 | nt | nt
CCOc1ccc(C(=O)Nc2ccc3nc(NC(C)=O)sc3c2)cc1OCC | nt | nt | -6.0 | nt | nt
Nc1ccc(-c2c3ccc(=O)cc-3oc3cc(O)ccc23)cc1C(=O)O | 93.3* | 65.2* | 1.7 | -21.3 | -10.5
CCOc1ncccc1C(=O)N(Cc1nnc(-c2ccccc2)o1)C(C)C | nt | nt | 5.9 | nt | nt
COc1ccc(-c2ccc3[nH]c4c(c3c2)CCN2C(=O)[C@@H]([C@H](C)O)[C@@H](N(C)C(=O)Nc3ccc(F)cc3)C[C@@H]42)cc1 | nt | 0.3 | -30.8* | nt | -1.6
Cc1ccc(N2CCN(C(=O)N3CCOCC3)CC2)cc1C | 13.1 | 0.3 | -5.1 | -2.4 | 14.9
COc1ccc(NS(=O)(=O)c2cc(NC(=O)c3cnc(C)cn3)ccc2N2CCCC2)cc1 | ? | 0.3 | 6.3 | -25.9 | -12.2
CCOc1ccc(NC(=O)C(Cc2ccccc2)N2C(=O)c3cccc4cccc(c34)C2=O)cc1 (stereo not drawn) | -5.9 | 61.3* | -1.1 | 8.2 | -5.1
COc1ccc(C(=O)c2sc(Nc3cccc(OC)c3)c(C(=O)Nc3cccc(C)c3C)c2N)cc1 | 2.2 | 60.7* | -0.3 | 1.5 | -19.8
COc1cccc(C(=O)Nc2ccc3oc(-c4ccccc4C)cc(=O)c3c2)c1 | nt | nt | 0.0 | nt | nt
CCOC(=O)c1ccc(NC(=O)N2CCN(Cc3cccc(F)c3)CC2)cc1 | 81.5* | 2.5 | 4.6 | 8.5 | -5.3
CN1CCN(C(c2ccccc2)c2nnnn2C(C)(C)C)CC1 (stereo not drawn) | nt | -0.8 | 0.9 | nt | nt
SMILES | TRPV1 agonist | TRPML1 agonist | LDHA inh | TRPV1 PAM | TRPML1 blocker
CCCOc1ccc(/C=C(/C#N)c2nc3ccccc3[nH]2)cc1OCC | nt | nt | 1.0 | nt | nt
CCOc1ccccc1CNc1nc2ccccc2n1C | 6.0 | -1.1 | -12.5 | 83.7* | 5.5
O=C(O)c1ccc(N/N=C/c2cccc3cccnc23)cc1 | 3.5 | nt | -2.9 | 2.2 | nt
COc1cc2c(cc1/C=C(/C#N)c1ccccn1)OC(C)C2 (stereo not drawn) | nt | nt | 9.4 | nt | nt
CSc1ccccc1NC(=O)/C=C/c1ccco1 | nt | nt | 4.2 | nt | nt
O=c1[nH]nc(SCc2nc(-c3ccccc3)no2)n2nc(-c3ccco3)cc12 | nt | nt | -8.2 | nt | nt
CCN1C(=O)/C(=C/c2ccc(N3CCCC3)cc2)NC1=S | ? | 64.1* | 2.2 | -5.2 | -16.2
Cc1cc(C)nc(/N=C(\N)Nc2ccc(F)c([N+](=O)[O-])c2)n1 | nt | 74.6* | -3.4 | nt | -13.2
O=C(O)C(Sc1cnc2ccccc2n1)c1ccccc1 (stereo not drawn) | nt | nt | -0.3 | nt | nt
O=c1ccc2c(-c3ccccc3)c3ccc(O)cc3oc-2c1 | 1.6 | 139.4* | 14.3 | -3.7 | ?
CCC(C)(Nc1ccc(OC)c(OC)c1)c1nnnn1-c1c(C)cccc1C (stereo not drawn) | nt | nt | 13.2 | nt | nt
Cc1ccc(S(=O)(=O)N(CC(=O)NC2CC3CCC2C3)c2ccccc2)cc1 (stereo not drawn) | nt | 0.3 | -42.6* | nt | -4.1
COc1ccc(C(C)(C)C)cc1NC(=O)c1ccc2ncsc2c1 | 22.8 | 0.3 | 0.7 | -3.1 | 14.7
O/N=C(/Cc1ccccc1)c1ccc(O)cc1O | nt | nt | 0.6 | nt | nt
CS(=O)(=O)N1CCc2cc(C(=O)Nc3ccc(Cl)cc3)ccc21 | 84.1* | 0.1 | -0.9 | -8.6 | -16.5
O=C(COc1ccc(Cl)cc1)c1ccc(Cl)cc1Cl | nt | nt | 11.7 | nt | nt
O=C(Nc1cccc(S(=O)(=O)N2CCCCC2)c1)c1ccc2ncsc2c1 | 84.8* | 0.9 | -10.8 | -15.7 | 37.5
COc1ccc(C(=O)C[n+]2cn(C(F)F)c3ccccc32)c(F)c1 | -2.4 | 0.6 | -40.0* | -11.5 | 9.9
CC(C)=CC1C(C(=O)NCc2ccccc2OC(F)F)C1(C)C (stereo not drawn) | nt | nt | 2.0 | nt | nt
O=C(Nc1ccc(Cl)cc1)c1ccc2snnc2c1 | 87.6* | -0.6 | -1.3 | -15.2 | -4.3
CN(C)CCNc1oc(-c2cccc(Cl)c2)nc1C#N | 5.6 | 1.1 | -32.7*! | -5.4 | -4.4
Cc1nc2c(n1C1CCCCC1)C(=O)c1ccccc1C2=O | -3.6 | 65.4* | 27.4 | -5.9 | -4.4
CC(=O)NC(=S)NNC(=O)c1ccc(-c2ccccc2)cc1 | nt | nt | -7.1 | nt | nt
O=C(NCCC1=CCCCC1)c1ccc([N+](=O)[O-])cc1 | 88.9* | 2.0 | 2.1 | -20.4 | 16.7
Cc1ccc(-n2ncc(C(=O)N3CCN(c4cccc(C)c4)C(C)C3)c2C2CCN(C(=O)OC(C)(C)C)CC2)cc1 (stereo not drawn) | nt | 73.0* | -1.3 | nt | -28.0
CC(=O)Nc1ncc2c(n1)CC(c1ccc(C(C)(C)C)cc1)CC2=O (stereo not drawn) | nt | nt | -6.7 | nt | nt
O=C(Nc1ccc2oc(-c3cccnc3)nc2c1)c1ccccc1Cl | nt | nt | 1.5 | nt | nt
COc1ccc(NC(=O)c2cc(S(=O)(=O)N3CCc4ccccc43)cn2C)cc1Cl | nt | nt | -0.1 | nt | nt
Cc1ccc2oc(C(=O)N3CCC(c4nc5ccccc5s4)CC3)c(C)c2c1 | nt | 54.1* | -6.4 | nt | -11.8
